# The campaign covered roughly 350,000 compounds. About 7,000 (2%) were called active. No stated cut-off is given here; in the data, active means activation above about 40%; inconclusive means no clear call, values can overlap the other calls; inactive means below that. The sample as a whole holds a higher share of actives than the screen did.
# Assay: Bmi1 luciferase reporter increase in mESCs, primary screen, esBAF inhibitor project, mouse ES cells, Bmi1 luciferase knock-in, single point (AID 602393);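 further: 0% = median of the plate's neutral control wells and 100% = double that signal; a rise in the Bmi1 reporter signal indicates esBAF inhibition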
# Details: 24 h, at 12.5 µM, hits give high values, 100% = twice the neutral-well signal
row,SMILES,reporter increase
1,COc1ccc(C(=O)NC(C)CCc2ccccc2)c(OC)c1 (stereo unspecified),-1.75% (inactive)
2,CCCc1cc(C(=O)N2CCCC(CO)(CCCc3ccccc3)C2)n(C)n1 (stereo unspecified),9.89% (inactive)
3,O=C(c1ccc(Cl)cc1)c1cnc(Nc2ccccc2)s1,70% (active)
4,CN(Cc1ccccc1)c1nc2c(c(=O)[nH]c(=O)n2C)n1CCSc1nc2ccccc2[nH]1,5.78% (inactive)
5,COc1ccc(NC(=O)N(C)C[C@@H]2OCc3ccccc3-c3c(n(C)c4ccccc34)C(=O)N([C@H](C)CO)C[C@H]2C)cc1,-4.05% (inactive)
6,O=C(CNC(=O)c1ccco1)NNC(=O)c1ccc(Br)cc1,-0.872% (inactive)
7,CC1CCN(C2=NC(=O)/C(=C/c3ccc(O)cc3)S2)CC1,24.8% (inactive)
8,CO[C@@H]1CN(C)C(=O)c2cc(NC(=O)C3CC3)ccc2OC[C@@H](C)N(C(=O)c2ccccc2F)C[C@@H]1C,-20.7% (inactive)
9,O=C(NC1CCCCC1)N[C@H]1CC[C@H](CCNS(=O)(=O)c2ccc(F)cc2)O[C@H]1CO,12.9% (inactive)
10,Nc1scc(-c2ccncc2)c1Cl,47.9% (active)
11,O=C(/C=C/c1ccco1)NC(=S)N1CCCCC1,11.3% (inactive)
12,C[C@H](CO)N1C[C@H](C)[C@H](CN(C)C(=O)Nc2ccc(C(F)(F)F)cc2)Oc2ccc(NS(=O)(=O)c3ccccc3)cc2CC1=O,-4.41% (inactive)
13,O=C(Cc1ccncc1)N[C@H]1CC[C@H](CCn2cc(-c3ccccc3F)nn2)O[C@@H]1CO,12.7% (inactive)
14,O=C(Nc1ccc(Oc2ccccc2)cc1)c1ccco1,45.8% (active)
15,C[C@@H]1CN([C@H](C)CO)C(=O)c2cc(NC(=O)Cc3ccccc3)ccc2O[C@@H](C)CCCCO[C@H]1CN(C)C(=O)Cc1ccccc1,4.79% (inactive)
16,CCC1C(=O)NCCN1C(=O)c1ccc2nc(Cc3ccc(OC)cc3)oc2c1 (stereo unspecified),0.998% (inactive)
17,COc1ccc(S(=O)(=O)N(C)C[C@@H]2OCCCC[C@@H](C)Oc3ccc(N(C)C)cc3C(=O)N([C@@H](C)CO)C[C@@H]2C)cc1,-1.73% (inactive)
18,CC=Cc1ccc2n(c1=O)C[C@@H]1[C@@H](CO)[C@H](C(=O)NCCCN3CCOCC3)[C@H]2N1Cc1cocn1 (mixture of isomers),-2.98% (inactive)
19,CCOC(=O)c1cc2ccccc2n1CC(=O)c1ccccc1,2.35% (inactive)
20,CCS(=O)(=O)Nc1ccc2c(c1)C(=O)N(C)[C@@H]1CC[C@H](CC(=O)N3CCCCC3)O[C@@H]1CO2,-2.06% (inactive)
21,C[C@@H]1CN([C@H](C)CO)C(=O)CCCn2cc(nn2)CO[C@@H]1CN(C)C(=O)c1ccc2ccn(C)c2c1,-1.71% (inactive)
22,CN(C(=O)CSc1nnnn1-c1ccccc1)C1CCCCC1,22.5% (inactive)
23,COc1ccc(/C=C/C(=O)c2c(O)cc(OC)cc2OC)cc1,46.9% (active)
24,CCOC(=O)N1CCC(NC(=O)CCc2ccccc2)CC1,-4.64% (inactive)
25,Cn1cnc(CCNC(=O)[C@H]2[C@H](CO)[C@H]3Cn4c(cccc4=O)[C@H]3N2C(=O)Nc2ccccc2)c1,6.91% (inactive)
26,COc1ccc(C2=NN(C(=O)CSc3nc(=O)n4ccc(C)cc4n3)C(c3ccc(C)cc3)C2)cc1 (stereo unspecified),9.03% (inactive)

row,SMILES,reporter increase
1,C[C@@H]1CN([C@@H](C)CO)C(=O)c2cc(NS(=O)(=O)c3ccccc3)ccc2O[C@H]1CN(C)S(=O)(=O)c1ccc(Cl)cc1,11.7% (inactive)
2,O=C(NCCc1ccc2c(c1)OCCO2)c1cc2ccccc2o1,24.4% (inactive)
3,Cc1ccccc1OCC(=O)Nc1nc(C)c(C(=O)N(C)C)s1,9.35% (inactive)
4,O=C(C[C@H]1CC[C@H](NC(=O)Nc2ccccc2F)[C@@H](CO)O1)NCc1ccccc1,0.158% (inactive)
5,Cc1ccc(NC(=O)c2cc3ccccc3o2)cc1,52.9% (active)
6,CC1CCN(c2ccc(-c3ccc(NC(=O)c4ccco4)cc3)nn2)CC1,55.6% (active)
7,C[C@H](CO)N1C[C@H](C)[C@@H](CN(C)C(=O)Nc2ccc3c(c2)OCO3)Oc2ccc(NS(=O)(=O)c3ccc(Cl)cc3)cc2CC1=O,-3.55% (inactive)
8,CO[C@@H]1CN(C)C(=O)c2cc(NC(=O)C3CCC3)ccc2OC[C@H](C)N(Cc2ccccn2)C[C@H]1C,1.86% (inactive)
9,N=c1c2c(-c3ccccc3)c(-c3ccccc3)n(Cc3ccccc3)c2ncn1CCCO,-11.6% (inactive)
10,Cc1ccc(-c2nc3ccc(Cl)cn3c2Cc2ccccc2)cc1,44.1% (active)
11,Cc1ccc(CN(C)C[C@H]2OCc3cn(nn3)CCCC(=O)N([C@@H](C)CO)C[C@H]2C)cc1,3.63% (inactive)
12,C[C@H]1CN([C@@H](C)CO)C(=O)c2cc(C3=CCCC3)cnc2O[C@H]1CN(C)C(=O)Nc1ccc(F)cc1,-1.8% (inactive)
13,CCn1ccnc1CN(C)C(=O)c1ccc2nc(Cc3ccc(OC)cc3)oc2c1,-2.21% (inactive)
14,O=C(Nc1cccc(C(=O)O)c1)/C(=C\c1ccccc1)NC(=O)c1ccc(Br)o1,-2.41% (inactive)
15,Cc1ccc2nc(Nc3ccccc3)cc(C)c2c1,48.3% (active)
16,COc1ccc(CNC(=O)c2ccc(Br)s2)cc1OC,-1.1% (inactive)
17,CC(C)NC(=O)Nc1ccc2c(c1)C(=O)N(C)[C@@H]1CC[C@H](CC(=O)NCC3CCCCC3)O[C@@H]1CO2,7.05% (inactive)
18,Cc1ccc(-c2noc(C3CCCN(C(=O)c4cccc(Cl)c4)C3)n2)o1 (stereo unspecified),46.6% (active)
19,COc1ccc(S(=O)(=O)Nc2ccc3c(c2)C(=O)N([C@@H](C)CO)C[C@H](C)[C@H](CN(C)Cc2ccc(C(=O)O)cc2)OCCCC[C@@H](C)O3)cc1,6.21% (inactive)
20,CSc1ccccc1NC(=O)c1cc(C2CC2)on1,53.9% (active)
21,O=C(COC(=O)c1ccc(F)cc1)NCCCc1ccccc1,-1.61% (inactive)
22,COCCNC(=O)COc1ccccc1C,0.533% (inactive)
23,COc1ccc(NC(=O)Nc2ccc3c(c2)[C@@H]2C[C@H](CC(=O)N[C@@H](C)c4ccccc4)O[C@@H](CO)[C@@H]2O3)cc1,-1.34% (inactive)
24,CCOc1ccc(C(=O)Nc2c3c(nn2-c2ccccc2)CS(=O)(=O)C3)cc1,-0.973% (inactive)
25,CC(C)NC(=O)N[C@@H]1CC[C@H](CCn2cc(-c3ccccc3)nn2)O[C@H]1CO,1.66% (inactive)
